{"source": "PubChem BioAssay (Tox21)", "note": "Records with an inconclusive call do not appear. Values without a mark were called inactive. Calls of active or inactive are those of the source. Calls follow the shape of the dose curve; as a rule, active = well fitted activation curve with a large enough effect in the signal ratio in the repeat runs (not every such curve was filed as active); inconclusive = weak or mixed curves; inactive = flat fitted curve, though single readings scatter; the % refers to the signal ratio. % is scaled to controls: 0 for no effect and ±100 for the full control effect.", "data": [{"experiment": "qHTS assay to identify small molecule agonists of the TGF-beta/Smad signaling pathway (AID 1346859)", "conditions": "SBE-bla HEK293T, TGF-beta/Smad beta-lactamase reporter, 5 h; series mostly up to 76.8 µM; activation: at the top concentration", "from_the_text": "U.S. Tox21 Program National Center for Advancing Translational Sciences [NCATS] NIH Chemical Genomics Center [NCGC] U.S. Environmental Protection Agency [EPA] National Institutes of Environmental Health Sciences [NIEHS] National Toxicology Program [NTP] U.S. Food and Drug Administration [FDA] Tox21 Assay Overview: Transforming growth factor beta (TGF-beta) superfamily consists of a large number of structurally related dimeric proteins that act as hormones or local mediators in regulating a wide range of biological functions. This superfamily includes TGF-betas themselves, the bone morphogenetic proteins (BMPs) and the activins. These ligands induce oligomerization of serine/threonine receptor kinases and phosphorylate the cytoplasmic signaling molecules of Smad protein family. CellSensor SBE-bla HEK 293T cell line (Life Technologies, Carlsbad, CA), responsive to TGF-beta was used to screen Tox21 10K compound library for identification of agonists/antagonists of the Smad signaling pathway. This cell line contains a beta-lactamase reporter gene under control of the Smad binding element (SBE) stably integrated into HEK 293T cells.\nTox21 Assay Protocol Summary: SBE-bla HEK 293T cells were dispensed at 4,000/well in 6 uL of assay medium into black wall/clear-bottom 1536-well plates using a Multidrop Combi (ThermoFisher Scientific, Waltham, MA) dispenser. After the assay plates were incubated at 37 C and 5% CO2 for an overnight, 23 nL of compounds dissolved in DMSO, positive controls or DMSO only was transferred to the assay plate by a Pintool station (Kalypsys, San Diego, CA). The assay plates were incubated at 37 C and 5% CO2 for 5 hr. One uL of LiveBLAzer B/G FRET substrate (Life Technologies) was added using a Flying Reagent Dispenser (Aurora Discovery, San Diego, CA) and the plates were incubated at room temperature for 2 hr. Fluorescence intensity (405 nm excitation, 460 nm and 530 nm emissions) was measured using an Envision plate reader (PerkinElmer, Shelton, CT).", "units": {"activation": "%"}, "values": [{"smiles": "CCCCCCCCCCCCCCCC(=O)OC(C)C", "outcome": "inactive"}, {"smiles": "CC(C)CC(=O)CC(C)CC(C)C", "note": "(stereo not given)", "outcome": "inactive"}, {"smiles": "Nc1ccc(Cl)c(N)c1", "outcome": "inactive"}, {"smiles": "O=C(O)CCCCCCCCC(=O)O", "outcome": "inactive"}, {"smiles": "O=C(O)/C=C/C(=O)O", "outcome": "inactive"}, {"smiles": "CCO[Si](CCCN)(OCC)OCC", "outcome": "inactive"}, {"smiles": "CCOCCOCCOCCO", "outcome": "inactive"}, {"smiles": "CN(C)c1ccc(O)c2c1C[C@H]1C[C@H]3[C@H](N(C)C)C(=O)C(C(N)=O)=C(O)[C@@]3(O)C(=O)C1=C2O", "outcome": "inactive"}, {"smiles": "CCNc1ccccc1", "outcome": "inactive"}, {"smiles": "O=C(O)Cn1c(=O)n(Cc2ccc(Br)cc2F)c(=O)c2ccc(Cl)cc21", "outcome": "inactive"}, {"smiles": "CC(C)OC(=O)COc1ccc(Cl)cc1Cl", "outcome": "inactive"}, {"smiles": "CC(=O)OC1CC(C)OC(C)O1", "note": "(stereo not given)", "outcome": "inactive"}, {"smiles": "CCO[Si](CCC#N)(OCC)OCC", "outcome": "inactive"}, {"smiles": "Brc1ccc(Br)c(Br)c1", "outcome": "inactive"}, {"smiles": "COc1ccc([N+](=O)[O-])cc1N", "outcome": "inactive"}, {"smiles": "CCNc1cccc(C)c1", "outcome": "inactive"}, {"smiles": "C=C(C)CNCC", "outcome": "inactive"}, {"smiles": "CNC(=S)N(C)C", "outcome": "inactive"}, {"smiles": "COCCCN", "outcome": "inactive"}, {"smiles": "CN/C(=C\\[N+](=O)[O-])NCCSCc1csc(CN(C)C)n1", "outcome": "inactive"}, {"smiles": "CC(=O)OCCOC(C)=O", "outcome": "inactive"}, {"smiles": "CCOCC(=O)O", "outcome": "inactive"}, {"smiles": "CCc1ccccc1CC", "outcome": "inactive"}, {"smiles": "CCCCCC(=O)O", "outcome": "inactive"}, {"smiles": "CN1C(=O)CC[C@H]1c1cccnc1", "outcome": "inactive"}, {"smiles": "C=CC[N+](C)(C)CC=C", "outcome": "inactive"}, {"smiles": "CCCOC(=O)c1ccccc1", "outcome": "inactive"}, {"smiles": "CCCCCCCCCCCC(=O)OC", "outcome": "inactive"}, {"smiles": "COc1ccc(CCC(C)=O)cc1", "outcome": "inactive"}, {"smiles": "CCCCCCCCCCCCCCCCO", "outcome": "inactive"}, {"smiles": "O=C1CCCC1", "outcome": "inactive"}, {"smiles": "c1ccc2c(c1)Cc1ccccc1-2", "outcome": "inactive"}, {"smiles": "NCCNCCN", "outcome": "inactive"}, {"smiles": "CC(=O)OCc1ccco1", "activation": -0.194}, {"smiles": "CC(CCl)OP(=O)(OC(C)CCl)OC(C)CCl", "note": "(stereo not given)", "outcome": "inactive"}, {"smiles": "O=C(O)c1ccc(S(=O)(=O)N(Cl)Cl)cc1", "outcome": "inactive"}, {"smiles": "CCCCCCCC=O", "outcome": "inactive"}, {"smiles": "Cc1ccc([N+](=O)[O-])cc1S(=O)(=O)O", "outcome": "inactive"}, {"smiles": "C=CC(C)CCCC(C)(C)O", "note": "(stereo not given)", "activation": 0.845}, {"smiles": "CCOC(=O)n1ccn(C)c1=S", "outcome": "inactive"}]}]}
